{"source": "PubChem BioAssay (NCATS)", "note": "Results filed as inconclusive are left out. Values without a mark were called inactive. Calls follow the shape of the dose curve; as a rule, active = well fitted inhibition curve with a large enough effect; inconclusive = small, poorly fitted or top-dose-only effect; inactive = flat fitted curve, though single readings scatter."}
{"molecular_target": "Tyrosine-protein phosphatase non-receptor type substrate 1 (Homo sapiens) + Leukocyte surface antigen CD47 (Homo sapiens) (UniProt P78324+Q08722)", "sequence (P78324 whole entry, looked up)": "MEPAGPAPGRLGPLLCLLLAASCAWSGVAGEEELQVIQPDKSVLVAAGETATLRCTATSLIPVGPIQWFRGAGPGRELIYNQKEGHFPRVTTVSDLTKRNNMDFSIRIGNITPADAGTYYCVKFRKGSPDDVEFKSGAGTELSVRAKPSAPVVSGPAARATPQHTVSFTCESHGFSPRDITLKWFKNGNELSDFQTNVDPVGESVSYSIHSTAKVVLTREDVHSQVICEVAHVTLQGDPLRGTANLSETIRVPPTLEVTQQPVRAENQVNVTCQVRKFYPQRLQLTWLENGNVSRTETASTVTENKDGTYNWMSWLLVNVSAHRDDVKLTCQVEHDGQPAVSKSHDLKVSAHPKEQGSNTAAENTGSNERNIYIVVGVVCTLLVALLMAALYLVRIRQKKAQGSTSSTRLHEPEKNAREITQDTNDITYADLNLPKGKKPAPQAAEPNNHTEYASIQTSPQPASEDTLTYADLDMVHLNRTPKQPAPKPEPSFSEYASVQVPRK", "sequence (Q08722 whole entry, looked up)": "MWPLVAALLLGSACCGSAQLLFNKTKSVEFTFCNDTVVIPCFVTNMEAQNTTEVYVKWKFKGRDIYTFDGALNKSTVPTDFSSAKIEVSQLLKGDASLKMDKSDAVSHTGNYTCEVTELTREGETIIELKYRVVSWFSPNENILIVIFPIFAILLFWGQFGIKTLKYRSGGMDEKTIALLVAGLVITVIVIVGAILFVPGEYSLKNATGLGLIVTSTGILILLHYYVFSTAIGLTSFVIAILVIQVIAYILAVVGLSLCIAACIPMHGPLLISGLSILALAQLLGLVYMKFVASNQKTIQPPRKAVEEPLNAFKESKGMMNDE", "assay": "CD47-SIRPalpha protein protein interaction - Alpha assay qHTS validation (AID 1347059);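 also: bead proximity luminescence from CD47 binding SIRPalpha after compound preincubation with SIRPalpha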", "conditions": "AlphaScreen CD47-His/biotin-SIRPalpha binding, LOPAC; series mostly up to 38.3 µM; activity change, negative = inhibition: at the top concentration", "text": "SIRPalpha is a myeloid cell expressed immunomodulatory receptor that binds the tumor expressed immune checkpoint CD47. Therapeutic disruption of this interaction leads to immune-mediated tumor rejection. This assay was used to quantitate CD47-SIRPalpha binding biochemically and evaluate chemical libraries for novel CD47-SIRPalpha inhibitors. To recapitulate the biological interaction of CD47 and SIRPalpha, we designed expression constructs to produce their recombinant, soluble, extracellular interaction domains. CD47 was produced with an N-terminal 6His tag. SIRPalpha was produced with an N-terminal Avi-Tag for site-specific biotin incorporation. The CD47-SIRPalpha interaction was measured by AlphaScreen using affinity tag linked reagents (Ni-NTA acceptor bead and streptavidin donor bead). SIRPalpha without biotin incorporation was used as a positive control inhibitor.\nPROTOCOL TABLE (as described by Miller, T. et al. 2019)\nSEQUENCE No. (e.g., 1, 2, 3, etc.); […] (e.g., Cells, Incubation, Reagent, etc.); VALUE and DESCRIPTION.\n1a. Reagent. 2 uL SIRPalpha-biotin (25 nM) added to respective wells in Assay buffer; white/solid bottom high base, med bind 1536-well plates (Greiner 789075)\n1b. Reagent. 2 uL Assay buffer negative control for background fluorescence\n2. Reagent. 23 nL library compounds (7-pt, 1:4 intraplate titration series) or DMSO control transferred by Pin Tool\n3. Centrifuge. Centrifuge plate for 30 s at 1000 RPM\n4. Incubation.#Incubate reagents at room temperature for 30 min, protected from light\n5. Reagent. 2 uL CD47-His (12.5 nM) in Assay buffer\n6. Centrifuge. Centrifuge plate for 30 s at 1000 RPM\n7. Incubation.#Incubate reagents at room temperature for 30 min, protected from light\n8. Reagent. 1 uL Ni-NTA beads (10 ug/mL) added to respective wells\n9. Reagent. 1 uL SAV beads (10 ug/mL) added to respective wells\n10. Centrifuge. Centrifuge plate for 30 s at 1000 RPM\n11. Incubation. Incubate reagents at room temperature for 30 min, protected from light\n12. Detector. Measure AlphaScree n on EnVision (1536A1 aperture)\nWhere possible, perform Donor bead dilution and addition away from direct sunlight or with bright overhead lights turned off (<100 lux, similar to hallway lighting). Lighting should still be bright enough to allow accurate pipetting.\n1. Assay buffer composition.#Phosphate buffered saline (PBS; 10 mM Phosphate, 137 mM NaCl, and 2.7 mM KCl; pH 7.4), 0.05% IGEPAL CA-630\n2. 23nL of […] library compounds (7 plates) or DMSO vehicle control transferred to 9 Greiner white/solid bottom high base, TC plates in 7 interplate 1:5 titrations (see Yasgar, A. et al. 2008) with Pintool. Two of the 9 plates are DMSO-only in compound field at beginning and end of compound library-treated plates.\n12. Aperture = 1536 plate HTS AlphaScreen; plate-detector distance = 0; Total measurement time = 240; Ex. time = 80 ms (33%); Afterglow CT1 corr. factor = 0; Glow CT2 corr. factor = 0; Bleach CT3 corr. factor = 0; Ref. signal= 417733; Ref. AD gain = 2", "units": {"activity change, negative = inhibition": "%"}}
{"smiles": "Nc1nc2ccc(Cl)cc2n2c(-c3ccccc3)nnc12", "activity change, negative = inhibition": -16.6}
{"smiles": "Cc1cc(NC2CCCCC2)nc(-n2nc(C)cc2C)n1", "activity change, negative = inhibition": -4.74}
{"smiles": "CNC(=O)[C@H]1O[C@@H](n2cnc3c(NCc4ccc(N)cc4)ncnc32)[C@H](O)[C@@H]1O", "activity change, negative = inhibition": 0.678}
{"smiles": "NS(=O)(=O)c1ccc(-n2nc(C(F)(F)F)cc2-c2ccc(Cl)cc2)cc1", "activity change, negative = inhibition": 1.65}
{"smiles": "O=C(Nc1ccccc1)c1cc([N+](=O)[O-])ccc1Cl", "activity change, negative = inhibition": 0.0915}
{"smiles": "C[C@@H](CN1CCC(Cc2ccccc2)CC1)[C@@H](O)c1ccc(O)cc1", "activity change, negative = inhibition": 1.15}
{"smiles": "CN(C)c1nc(N)c(C(=O)N=C(N)N)nc1Cl", "activity change, negative = inhibition": -2.97}
{"smiles": "COc1ccc2c(c1)CCC1C2CC[C@@]2(C)C1CC[C@@H]2NCCCCCCN1C(=O)CCC1=O", "note": "(stereo not given in full)", "activity change, negative = inhibition": 1.48}
{"smiles": "Cc1ccc(S(=O)(=O)/C=C/C#N)cc1", "activity change, negative = inhibition": 0.606}
{"smiles": "Clc1ccc(N2CCN(Cc3cc4ccccn4n3)CC2)cc1", "activity change, negative = inhibition": 0.97}
{"smiles": "O=C1NC(=O)/C(=C/c2ccc(-c3ccc(F)cc3O)o2)S1", "activity change, negative = inhibition": -3.85}
{"smiles": "NC(=O)C1=CN(C2OC(COP(=O)(O)OP(=O)(O)OC[C@H]3O[C@@H](n4cnc5c(N)ncnc54)[C@H](OP(=O)(O)O)[C@@H]3O)C(O)C2O)C=CC1", "note": "(stereo not given in full)", "activity change, negative = inhibition": -6.58}
{"smiles": "C[N+]1(C)CCC(OC(=O)C(c2ccccc2)c2ccccc2)CC1", "activity change, negative = inhibition": 0}
{"smiles": "Cc1cn([C@H]2CC(N=[N+]=[N-])[C@@H](CO)O2)c(=O)[nH]c1=O", "note": "(stereo not given in full)", "activity change, negative = inhibition": -1.8}
{"smiles": "O=C(Nc1ccncc1)c1cc([N+](=O)[O-])ccc1Cl", "activity change, negative = inhibition": -1.8}
{"smiles": "CC[C@H]1OC(=O)[C@H](C)C(O[C@H]2C[C@@](C)(OC)[C@@H](O)[C@H](C)O2)[C@H](C)[C@@H](OC2O[C@H](C)C[C@H](N(C)C)[C@H]2O)[C@](C)(O)C[C@@H](C)CN(C)[C@H](C)[C@@H](O)[C@]1(C)O", "note": "(stereo not given in full)", "activity change, negative = inhibition": 0}
{"smiles": "CN1C2CCC1CC(OC(=O)C(O)c1ccccc1)C2", "note": "(stereo not given)", "activity change, negative = inhibition": 0.0487}
{"smiles": "COCCOc1cc2nc[nH]c(=O)c2cc1OCCOC", "activity change, negative = inhibition": 0.0254}
{"smiles": "NS(=O)(=O)C#Cc1ccccc1", "activity change, negative = inhibition": 0.771}
{"smiles": "CC1OC1P(=O)(O)O", "note": "(stereo not given)", "activity change, negative = inhibition": 4.74}
{"smiles": "CCNc1nc2c(ncn2[C@H]2C[C@H](O)[C@@H](CO)O2)c(=O)[nH]1", "activity change, negative = inhibition": -1.62}
{"smiles": "CN1CC(=O)N/C1=N/C(=O)Nc1cccc(Cl)c1", "activity change, negative = inhibition": -3.29}
{"smiles": "O=C1NC(O)=NC1(c1ccccc1)c1ccccc1", "activity change, negative = inhibition": 0}
{"smiles": "O=C(CCCCCN1CCN(c2ccccc2-c2ccccc2)CC1)NC1CCCc2ccccc21", "note": "(stereo not given)", "activity change, negative = inhibition": -16.9}
{"smiles": "OCC1O[C@H](O)C(Cl)C(O)C1O", "note": "(stereo not given in full)", "activity change, negative = inhibition": 3.38}
{"smiles": "Nc1nc(Nc2ccccc2)nc2c1ncn2[C@@H]1O[C@H](CO)[C@@H](O)[C@H]1O", "activity change, negative = inhibition": 0.76}
{"smiles": "Fc1ccc2[nH]c(CN3CCN(c4ccccn4)CC3)cc2c1", "activity change, negative = inhibition": -2.03}
{"smiles": "CNc1ncnc2c1ncn2[C@@H]1O[C@H](CO)[C@@H](O)[C@H]1O", "activity change, negative = inhibition": 0.307}
{"smiles": "Fc1cccc(/C=N/N=C/c2cccc(F)c2)c1", "activity change, negative = inhibition": 1.77}
{"smiles": "Nc1nc(Cl)nc2c1ncn2[C@@H]1O[C@H](COP(=O)(O)OP(=O)(O)OP(=O)(O)O)[C@@H](O)[C@H]1O", "activity change, negative = inhibition": 2.02}
{"smiles": "NC(=O)C(=O)O", "activity change, negative = inhibition": 5.67}
{"smiles": "CC12C(=O)OC(=O)C1(C)C1CCC2O1", "note": "(stereo not given)", "activity change, negative = inhibition": 0.866}
{"smiles": "O=[N+]([O-])c1ccc(CSc2ncnc3c2ncn3[C@@H]2O[C@H](CO)[C@@H](O)[C@H]2O)cc1", "activity change, negative = inhibition": 1.23}
{"smiles": "O=C(O)CNC(=O)C(CS)Cc1ccccc1", "note": "(stereo not given)", "activity change, negative = inhibition": 0.962}
{"smiles": "O=C1C(SCCO)=C(SCCO)C(=O)c2ccccc21", "activity change, negative = inhibition": -24.9}
{"smiles": "COc1ccc(/C=C2\\COc3ccc(C)cc3C2=O)cc1O", "activity change, negative = inhibition": -4.14}
{"smiles": "CC(C)(C=O)Cc1cc(C(C)(C)C)c(O)c(C(C)(C)C)c1", "activity change, negative = inhibition": 0.1}
{"smiles": "CS(=O)(=O)c1ccc(-n2nc(C(F)(F)F)cc2-c2ccc(F)cc2)cc1", "activity change, negative = inhibition": 0.0941}
{"smiles": "NC[C@H]1O[C@@H](n2cnc3c(N)ncnc32)[C@H](O)[C@@H]1O", "activity change, negative = inhibition": 0}
{"smiles": "NCCCCCCCCCCN", "activity change, negative = inhibition": 9.88}
